Results taken from PubChem BioAssay (NCATS).
Results filed as inconclusive are left out. Where a call stands in place of a potency, no number is given. The source made the active and inactive calls. Unless noted, the call rests on the fitted dose curve; in most records, active means well fitted curve in the direction sought with a large enough effect; inconclusive means small, poorly fitted or top-dose-only effect, or another doubt; inactive means no such curve, though single readings can be large; an effect the other way counts as inactive or inconclusive.

What was measured:
[1] = target: Tumor susceptibility gene 101 protein (Homo sapiens) (UniProt Q99816); assay: qHTS Assay for Iinhibitors of HIV-1 Budding by Blocking the Interaction of PTAP/TSG101: Hit Validation (AID 651600); further: nearly all actives have a fitted effect of over 70% in size; further: potency means the concentration at half of the fitted maximal effect
Chain of Tumor susceptibility gene 101 protein (Homo sapiens) (Q99816 whole entry, looked up): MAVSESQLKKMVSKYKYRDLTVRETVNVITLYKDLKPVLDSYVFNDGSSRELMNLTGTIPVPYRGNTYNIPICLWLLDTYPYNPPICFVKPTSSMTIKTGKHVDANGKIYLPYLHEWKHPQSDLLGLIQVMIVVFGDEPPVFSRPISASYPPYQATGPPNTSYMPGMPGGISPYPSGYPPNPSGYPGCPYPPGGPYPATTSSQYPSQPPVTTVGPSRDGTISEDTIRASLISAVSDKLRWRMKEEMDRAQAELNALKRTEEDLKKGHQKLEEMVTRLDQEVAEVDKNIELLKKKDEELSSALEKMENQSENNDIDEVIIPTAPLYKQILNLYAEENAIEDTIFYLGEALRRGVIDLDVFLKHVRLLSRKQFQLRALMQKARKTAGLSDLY
In short: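 Measuring PTAP–Tsg101 interaction by FP: protein at 10 uM and fluorescent peptide at 50 nM (final), buffer 10 mM HEPES pH 7.5 with 0.15 M NaCl, 3 mM EDTA, 0.1 mM TCEP, 0.01% Tween 20; 20 min incubation, r.t.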

[2] = qHTS for Inhibitors of Ubiquitin-specific Protease USP2a Using CHOP2 as the Reporter: K633 Counterscreen (AID 652168)
In short: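 Cell-free interference counterscreen without USP2a: compounds pinned into enzyme-free buffer (20 mM Tris pH 8, 2 mM beta-mercaptoethanol, 0.05% Chaps), then DiUb K48-4IQF substrate added (100 nM stock); fluorescence read kinetically, Ex 525/Em 598.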

[3] = qHTS for Inhibitors of Ubiquitin-specific Protease USP2a Using CHOP2 as the Reporter: Cytotox Assay (AID 652170); further: nearly all actives have a fitted effect of over 70% in size; further: potency means the concentration at half of the fitted maximal effect
In short: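 HCT116 human colon cancer cells, 600 per well in DMEM with 10% FBS, exposed to compounds for 72 hr at 37 deg C. ATP measured by CellTiter-Glo luminescence, normalized to DMSO cells and no-cell background.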

[4] = target: Ubiquitin carboxyl-terminal hydrolase 2 (Homo sapiens) (UniProt O75604); assay: qHTS for Inhibitors of Ubiquitin-specific Protease USP2a Using CHOP2 as the Reporter: K484 Substrate (AID 652173);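 further: cleavage of internally quenched K48 di-ubiquitin substrate measured as rising fluorescence over time; potency means the concentration at half of the fitted maximal effect; nearly all actives have a fitted effect of over 70% in size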
Chain of Ubiquitin carboxyl-terminal hydrolase 2 (Homo sapiens) (O75604 whole entry, looked up): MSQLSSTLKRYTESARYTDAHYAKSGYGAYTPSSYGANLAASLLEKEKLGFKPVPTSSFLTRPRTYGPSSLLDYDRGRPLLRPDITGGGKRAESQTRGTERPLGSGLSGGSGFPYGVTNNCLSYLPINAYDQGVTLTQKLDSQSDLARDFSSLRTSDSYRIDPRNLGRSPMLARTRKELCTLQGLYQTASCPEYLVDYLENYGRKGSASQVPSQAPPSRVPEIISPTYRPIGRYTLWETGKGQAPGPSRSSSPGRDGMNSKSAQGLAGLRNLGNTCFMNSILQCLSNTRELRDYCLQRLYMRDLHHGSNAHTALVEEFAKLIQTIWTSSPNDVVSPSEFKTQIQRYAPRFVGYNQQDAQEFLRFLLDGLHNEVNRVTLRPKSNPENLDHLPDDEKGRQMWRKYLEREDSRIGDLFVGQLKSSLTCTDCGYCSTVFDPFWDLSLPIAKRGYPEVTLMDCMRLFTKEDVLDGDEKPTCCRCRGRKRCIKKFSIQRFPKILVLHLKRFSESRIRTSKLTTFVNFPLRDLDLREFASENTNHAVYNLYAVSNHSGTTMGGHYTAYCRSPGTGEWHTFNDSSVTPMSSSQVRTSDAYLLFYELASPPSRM
In short: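 USP2 (dispensed at 5 nM) was pinned with compounds, then DiUb K48 internally quenched fluorescent substrate (dispensed at 100 nM) was added. The buffer was 20 mM Tris pH 8, 2 mM beta-mercaptoethanol and 0.05% CHAPS. Cleavage was read kinetically as rising fluorescence, Ex 525/Em 598.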

[5] = Cell Proliferation Assay against the TMD8 Cell Line (AID 651645); settings: TMD8 DLBCL cell line proliferation/viability; at 46.1 µM (top of the series);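 further: cells exposed to compound for 48 h before reading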
In short: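 Cell viability of the ABC DLBCL line TMD8 is measured by CellTiter-Glo luminescence following a 48-hour incubation with compound. Percent activity uses DMSO as 100% and 9.2 uM bortezomib (final) as 0%.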

[6] = Cell Proliferation Assay against the HBL1 Cell Line (AID 651646); settings: HBL1 DLBCL cells; at 46.1 µM (top of the series);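 further: cells exposed to compound for 48 h before reading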
In short: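 HBL1 ABC DLBCL cells, 500/well in RPMI with 5% FBS, treated for 48 h at 37C. Viability read by CellTiter-Glo luminescence, normalized to DMSO as 100% and 9.2 uM bortezomib as 0%.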

[7] = target: Tyrosine-protein kinase Yes (Homo sapiens) (UniProt P07947); assay: qHTS for small molecule inhibitors of Yes1 kinase: Primary Screen (AID 686947); further: nearly all actives have a fitted effect of over 60% in size
Chain of Tyrosine-protein kinase Yes (Homo sapiens) (P07947 whole entry, looked up): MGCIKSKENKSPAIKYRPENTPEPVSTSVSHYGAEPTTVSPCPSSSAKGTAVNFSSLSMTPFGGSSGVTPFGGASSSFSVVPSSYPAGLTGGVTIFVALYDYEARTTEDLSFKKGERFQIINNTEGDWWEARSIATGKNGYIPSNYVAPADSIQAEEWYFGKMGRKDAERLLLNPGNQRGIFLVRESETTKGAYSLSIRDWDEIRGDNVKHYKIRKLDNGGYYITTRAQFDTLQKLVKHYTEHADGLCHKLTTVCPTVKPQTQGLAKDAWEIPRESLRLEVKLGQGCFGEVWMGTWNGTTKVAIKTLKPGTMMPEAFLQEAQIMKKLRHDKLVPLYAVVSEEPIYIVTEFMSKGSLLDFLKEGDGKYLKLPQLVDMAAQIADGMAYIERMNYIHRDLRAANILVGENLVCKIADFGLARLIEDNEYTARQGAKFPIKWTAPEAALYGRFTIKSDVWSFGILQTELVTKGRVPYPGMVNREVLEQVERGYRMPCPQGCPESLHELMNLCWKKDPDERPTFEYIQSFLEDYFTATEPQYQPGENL
In short: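 Yes1 (4 nM) preincubated 20 min with compound, then 60 min room-temperature reaction with 0.1 mM ATP and 0.3 mg/mL poly(E4Y) in pH 7.5 Tris, 10 mM MgCl2. ADP measured by ADP-Glo luminescence, normalised to enzyme/no-enzyme controls.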

[8] = qHTS for small molecule inhibitors of Yes1 kinase: Counter Assay (AID 686950);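 further: no kinase present so only ADP-Glo detection of a fixed ADP amount is tested; luminescence from ADP-Glo reporting ADP in a fixed ATP and ADP mixture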
In short: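 Enzyme-free detection counter-screen: compounds preincubated 20 min in buffer, then 0.08 mM ATP plus 0.02 mM ADP added for 60 min at room temperature; ADP-Glo luminescence. Buffer 50 mM Tris pH 7.5, 10 mM MgCl2, 150 mM NaCl; normalized to ATP+ADP and ATP-only controls.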

[9] = qHTS assay for small molecule agonists of the antioxidant response element (ARE) signaling pathway (AID 651741; active means well fitted activation curve with a large enough effect in the signal ratio; the % refers to the signal ratio)
In short: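 CellSensor ARE-bla HepG2 cells (2,000/well) carrying ARE-driven beta-lactamase, exposed 16 h at 37 C. LiveBLAzer B/G FRET substrate added for 2 h at room temperature; fluorescence intensity read.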

[10] = qHTS assay for small molecule activators of the p53 signaling pathway (AID 651743; active means well fitted activation curve with a large enough effect in the signal ratio, not every such curve was filed as active; the % refers to the signal ratio); settings: HCT-116 p53RE-bla, beta-lactamase FRET ratio, 16 h; activation: stronger effect = higher value
In short: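 p53RE-bla HCT-116 cells carrying a beta-lactamase reporter under p53 response elements were exposed to compounds for 16 hours at 37 C. Reporter activity read as fluorescence after 2 hours at room temperature with LiveBLAzer B/G FRET substrate.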

[11] = qHTS assay for environmental chemicals that activate the Aryl hydrocarbon Receptor (AhR) signaling pathway (AID 651777); settings: 1A2-DRE human hepatoma cells, luciferase, 24 h; activation: stronger effect = higher value; further: nearly all actives have a fitted effect of over 15% in size
In short: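 Quantitative HTS in stably transfected human liver-derived cells whose luciferase gene sits downstream of the CYP1A2 promoter and dioxin response element. After 24 hr exposure at 37 C, One-Glo luminescence was measured.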

[12] = qHTS assay for small molecule agonists of the antioxidant response element (ARE) signaling pathway measured by Nrf2-dependant transcriptional activity - cell viability counter screen (AID 720653; active means well fitted curve in the direction sought with a large enough effect in the repeat runs; an effect the other way counts as inactive or inconclusive); settings: ARE-bla HepG2 viability, CellTiter-Glo ATP luminescence, 16 h; max response: stronger effect = lower value
In short: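 ARE-bla HepG2 cells treated with compounds for 16 h at 37C; this counter screen measures viability as intracellular ATP by CellTiter-Glo luminescence after 30 min at room temperature.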

[13] = qHTS assay for cell viability of HEK293 cells (AID 743288); settings: ATP luminescence (CellTiter-Glo), 18 h; max response: stronger effect = lower value; further: nearly all actives have a fitted effect of over 50% in size
In short: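 Luminescent ATP quantitation served as the viability read-out. Cells (parental HEK293, 2,000/well) received compounds after at least 5 h at 37 C and were exposed for 18 h before a 30 min room-temperature reagent step.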

[14] = qHTS assay for cell viability of the p53RE-bla HCT-116 cell line (AID 743292); further: potency means the concentration at half of the fitted maximal effect; nearly all actives have a fitted effect of over 55% in size
In short: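 Viability of compound-treated p53RE-bla HCT-116 cells is taken from ATP-dependent luciferase luminescence. Treatment lasts 16 h at 37 C after a 5 h settling period; detection follows 30 min at room temperature.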

## COc1cc(/C=c2\sc3nc(=O)c(-c4ccccc4)nn3c2=O)ccc1OCCC(C)C
[1]
  Potency: inactive

## Cc1ccccc1S(=O)(=O)Nc1cnccc1C(=O)Nc1nc(-c2ccccc2)cs1
[2]
  outcome: inactive
[3]
  Potency: 18.7 µM (active)
[4]
  Potency: 2.43 µM (active)

## Clc1ccc(-c2nnc3sc(-c4ccc(Br)o4)nn23)cc1
[1]
  Potency: 4.61 µM (active)

## Cc1ccc(-c2cc(C(=O)Nc3ccc(C(F)(F)F)cc3)c3ccccc3n2)cc1C
[2]
  outcome: inactive
[3]
  Potency: inactive

## CN1c2ccc(C=O)c3c(C=O)ccc(c23)N(C)C1(C)C
[1]
  Potency: inactive

## c1ccc2[nH]c3cc4ncnc4cc3nc2c1
[1]
  Potency: 6.51 µM (active)

## Cc1c(C(=O)N(C)c2cccc(C(F)(F)F)c2)sc2nc3n(c(=O)c12)CCCCC3
[1]
  Potency: inactive

## Cn1nc([N+](=O)[O-])c(C(C#N)c2nc3ccccc3n2C)c(Cl)c1=O (stereo not given)
[1]
  Potency: inactive

## Cc1ccc(-c2cc(C(=O)NC3CCCCC3)c3ccccc3n2)cc1C
[2]
  outcome: inactive
[3]
  Potency: inactive

## CN(Cc1nccs1)S(=O)(=O)c1ccc(Nc2nc(-c3ccccc3)cs2)cc1
[2]
  outcome: inactive

## Cc1ccc(S(=O)(=O)Nc2cnccc2C(=O)Nc2nc(-c3ccc(F)cc3)cs2)cc1
[2]
  outcome: inactive

## C=C1C(=C/C=C2\CCC[C@]3(C)[C@@H]([C@H](C)/C=C/[C@H](C)C(C)C)CC[C@@H]23)C[C@@H](O)C[C@@H]1O
[5]
  viability (% of control): -0.788%
[6]
  viability, percent of control: -0.446%
[7]
  Potency: inactive
[8]
  outcome: inactive

## CCCCCCCC1CCC(=O)O1 (stereo not given)
[9]
  Potency: inactive
[10]
  activation: -2.71% (inactive)
[11]
  activation: 4.53% (inactive)
[12]
  max response: -3.73% (inactive)
[13]
  max response: -3.73% (inactive)

## COc1ccc(CCn2c(NN=C(C)C)nc3c2c(=O)[nH]c(=O)n3C)cc1
[1]
  Potency: inactive

## Cc1ccc(S(=O)(=O)Nc2cnccc2C(=O)NCCc2ccccc2)cc1
[2]
  outcome: inactive

## O=C(C1=C(O)C(=O)N(c2nccs2)C1c1ccccc1)c1cc2ccccc2o1 (stereo not given)
[1]
  Potency: 5.17 µM (active)

## O=C1CCCC2=C1Sc1ccc(Cl)cc1N2
[1]
  Potency: inactive

## O=C(Nc1nc(-c2ccccc2)cs1)c1ccncc1NS(=O)(=O)c1cccs1
[2]
  outcome: inactive
[3]
  Potency: inactive
[4]
  Potency: 3.43 µM (active)

## Cc1c(C(=O)Nc2cccc(C(F)(F)F)c2)sc2nc3n(c(=O)c12)CCCC3
[1]
  Potency: inactive

## CC[C@H]1O[C@]2(CC[C@@H]1C)C[C@@H]1C[C@@H](C/C=C(\C)C[C@@H](C)/C=C/C=C3CO[C@@H]4[C@H](O)C(C)=C[C@@H](C(=O)O1)[C@]34O)O2
[11]
  activation: -11.9% (inactive)
[14]
  Potency: 31.6 µM (active)

## Nc1c(C(=O)C2CC2)sc2nc(-c3ccccc3)cc(C(F)(F)F)c12
[1]
  Potency: inactive

## CCCCOC(=O)c1ccc(NC(=O)/C(C#N)=C/c2ccc(-c3ccccc3)o2)cc1
[1]
  Potency: inactive

## O=c1oc2c3c4c(cc2c2c1CCC2)OCCN4CCC3
[1]
  Potency: inactive

## CN(C)c1ccc(N=Cc2nc(-c3ccccc3)oc2O)cc1
[1]
  Potency: 18.3 µM (active)

## O=C(Nc1nc(-c2ccccc2)cs1)c1ccncc1NS(=O)(=O)c1ccccc1
[2]
  outcome: inactive

## CC(=O)Nc1ccc(N=Cc2c(O)ccc3ccccc23)cc1
[1]
  Potency: 29.1 µM (active)

## CC1CCc2cccc3c2N1c1cc(C#N)c(C#N)cc1O3 (stereo not given)
[1]
  Potency: inactive

## Cc1ccc(S(=O)(=O)Nc2cnccc2C(=O)Nc2nc(-c3cnn(C)c3)cs2)cc1
[2]
  outcome: inactive
[3]
  Potency: inactive
[4]
  Potency: 8.63 µM (active)

## N#Cc1c(C#N)c(O)c2ccccc2c1O
[1]
  Potency: inactive

## O=c1[nH]c2c(s1)C=Nc1ccccc1N2
[1]
  Potency: 9.19 µM (active)

## COc1ccc(C(=O)c2sc3nc(C)cc(-c4cccs4)c3c2N)cc1
[1]
  Potency: inactive

## O=S(=O)(Nc1cccc(-c2ccc(N3CCCCCC3)nn2)c1)c1cccc(F)c1
[1]
  Potency: inactive

## C=CCOc1ccc(C2OC34CCCCC3C(C#N)(C#N)C2(C#N)C(=N)O4)cc1 (stereo not given)
[1]
  Potency: 25.9 µM (active)

## Cc1ccc(S(=O)(=O)Nc2cnccc2C(=O)Nc2cccc3ccccc23)cc1
[2]
  outcome: inactive
[4]
  Potency: 7.69 µM (active)

## O=C(Nc1ccc(S(=O)(=O)Nc2ncc(-c3ccccc3)s2)cc1)c1ccc2ccccc2c1
[2]
  outcome: inactive
[3]
  Potency: inactive
[4]
  Potency: 3.06 µM (active)

## O=C1CCCc2cc(S(=O)(=O)Nc3cnccc3C(=O)Nc3nc(-c4ccccc4)cs3)ccc2N1
[2]
  outcome: inactive
[4]
  Potency: 7.69 µM (active)

## Cc1ccc(S(=O)(=O)Nc2cnccc2C(=O)Nc2nc(-c3ccccc3Cl)cs2)cc1
[2]
  outcome: inactive
[4]
  Potency: 1.72 µM (active)

## O=C(Nc1nc(-c2ccc(F)cc2)cs1)c1ccncc1NS(=O)(=O)c1ccccc1Cl
[2]
  outcome: inactive
[4]
  Potency: 3.06 µM (active)
